Results on eight sequences are retold here after paper PMC7862700, “An all-to-all approach to the identification of sequence-specific readers for epigenetic DNA modifications on cytosine”.

Experiment in all cases: DAPPL (digital affinity profiling via proximity ligation, sequencing); 10 mM Tris-HCl pH 7.5, 50 mM NaCl, 1 mM DTT, 4% glycerol, room temperature, 30 min; GST-TFs on glutathione beads, 16-mer random dsDNA library, 0.1% formaldehyde crosslink after washing; high values mean tight binding
What all share (settings): protein: recombinant; tags: N-terminal GST; dsDNA, one strand shown

One assay has as its target T1, FEV (Homo sapiens, UniProt Q99581 1-238).
T1 sequence: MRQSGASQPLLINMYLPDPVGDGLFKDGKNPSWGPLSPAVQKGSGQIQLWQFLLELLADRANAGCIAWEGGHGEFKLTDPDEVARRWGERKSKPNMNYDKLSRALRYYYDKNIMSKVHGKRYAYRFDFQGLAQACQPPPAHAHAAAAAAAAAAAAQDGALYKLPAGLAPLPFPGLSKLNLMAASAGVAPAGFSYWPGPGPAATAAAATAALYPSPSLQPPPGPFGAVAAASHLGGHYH
A digest of the protocol:
(§1)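 Binding signal is given per hexamer as its read frequency for a factor divided by its frequency in the tag-only sample. GST-fused human transcription factors were expressed in yeast, captured on glutathione beads, barcoded with DNA and pooled with that sample, then incubated with 200 nmole of a 16-mer random double-stranded DNA library in Tris/NaCl/DTT/glycerol buffer for 30 min at room temperature. The pools were then washed, crosslinked, proximity-ligated, amplified by PCR and sequenced on an Illumina NextSeq500.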

A further assay concerns the target ETV5 (Homo sapiens, UniProt P41161 1-510). A digest of the protocol: as §1
In a further assay the target is T2, SPIC (Homo sapiens, UniProt Q8N5J4 1-248).
T2 sequence: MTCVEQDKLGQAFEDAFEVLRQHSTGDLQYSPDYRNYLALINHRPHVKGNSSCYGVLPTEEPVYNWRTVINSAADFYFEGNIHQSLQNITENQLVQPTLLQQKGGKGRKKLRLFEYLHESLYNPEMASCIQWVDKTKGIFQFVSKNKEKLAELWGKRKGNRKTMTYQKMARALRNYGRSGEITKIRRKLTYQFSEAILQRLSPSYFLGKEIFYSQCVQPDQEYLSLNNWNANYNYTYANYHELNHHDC
The essentials: as §1

Another assay has as its target ELF4 (Homo sapiens, UniProt Q99607 1-663). A digest of the protocol:
as §1

The target of the next assay is T3, ELK4 (Homo sapiens, UniProt P28324-2 1-405).
T3 sequence: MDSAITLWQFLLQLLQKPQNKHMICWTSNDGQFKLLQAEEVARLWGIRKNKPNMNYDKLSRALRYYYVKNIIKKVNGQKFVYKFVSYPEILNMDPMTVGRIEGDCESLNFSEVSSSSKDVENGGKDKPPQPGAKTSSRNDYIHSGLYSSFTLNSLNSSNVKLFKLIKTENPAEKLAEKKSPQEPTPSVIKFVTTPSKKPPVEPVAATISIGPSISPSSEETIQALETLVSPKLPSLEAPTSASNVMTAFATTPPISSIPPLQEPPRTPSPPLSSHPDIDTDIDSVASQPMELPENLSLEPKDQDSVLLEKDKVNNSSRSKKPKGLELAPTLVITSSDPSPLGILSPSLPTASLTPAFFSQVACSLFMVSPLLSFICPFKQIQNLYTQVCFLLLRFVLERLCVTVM
A digest of the protocol:
as §1

The target in a further assay is T4, ETV2 (Homo sapiens, UniProt O00321 1-342).
T4 sequence: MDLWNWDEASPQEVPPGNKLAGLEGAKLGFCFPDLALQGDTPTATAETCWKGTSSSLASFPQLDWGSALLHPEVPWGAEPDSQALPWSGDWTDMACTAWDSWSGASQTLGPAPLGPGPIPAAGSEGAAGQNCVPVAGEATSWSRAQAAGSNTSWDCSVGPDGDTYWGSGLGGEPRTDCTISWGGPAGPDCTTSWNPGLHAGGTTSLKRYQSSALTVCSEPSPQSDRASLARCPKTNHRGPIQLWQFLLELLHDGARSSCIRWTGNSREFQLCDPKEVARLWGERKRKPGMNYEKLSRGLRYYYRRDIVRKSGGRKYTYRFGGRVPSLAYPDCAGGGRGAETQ
The essentials:
as §1

The target in the next assay is T5, ELF3 (Homo sapiens, UniProt P78545 1-371).
T5 sequence: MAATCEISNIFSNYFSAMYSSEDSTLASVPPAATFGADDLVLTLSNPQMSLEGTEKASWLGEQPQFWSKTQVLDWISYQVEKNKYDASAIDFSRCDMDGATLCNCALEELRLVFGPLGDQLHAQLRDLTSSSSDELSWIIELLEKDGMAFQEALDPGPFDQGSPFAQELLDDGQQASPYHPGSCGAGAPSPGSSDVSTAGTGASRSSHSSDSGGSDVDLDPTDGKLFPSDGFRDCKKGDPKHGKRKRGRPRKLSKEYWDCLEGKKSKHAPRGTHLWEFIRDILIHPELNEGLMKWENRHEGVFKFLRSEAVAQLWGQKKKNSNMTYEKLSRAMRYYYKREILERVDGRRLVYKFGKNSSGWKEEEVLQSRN
The essentials:
as §1

A further assay concerns the target ETV1 (Homo sapiens, UniProt P50549 1-477). The essentials: as §1

ETV1, sequence (P50549 whole entry): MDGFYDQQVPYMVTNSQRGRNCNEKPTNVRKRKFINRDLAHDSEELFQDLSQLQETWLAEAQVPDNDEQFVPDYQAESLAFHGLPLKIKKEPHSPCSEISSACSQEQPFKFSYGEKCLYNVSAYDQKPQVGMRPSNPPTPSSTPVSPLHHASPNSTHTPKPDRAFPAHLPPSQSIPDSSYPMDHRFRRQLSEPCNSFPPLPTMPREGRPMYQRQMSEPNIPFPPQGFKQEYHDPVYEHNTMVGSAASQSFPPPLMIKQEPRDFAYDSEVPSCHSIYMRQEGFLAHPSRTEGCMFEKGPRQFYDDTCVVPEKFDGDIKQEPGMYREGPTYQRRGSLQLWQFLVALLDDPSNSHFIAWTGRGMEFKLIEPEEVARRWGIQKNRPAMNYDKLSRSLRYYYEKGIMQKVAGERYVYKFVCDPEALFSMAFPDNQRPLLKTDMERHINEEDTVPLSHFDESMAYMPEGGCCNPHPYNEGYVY
ELF4, sequence (Q99607 whole entry): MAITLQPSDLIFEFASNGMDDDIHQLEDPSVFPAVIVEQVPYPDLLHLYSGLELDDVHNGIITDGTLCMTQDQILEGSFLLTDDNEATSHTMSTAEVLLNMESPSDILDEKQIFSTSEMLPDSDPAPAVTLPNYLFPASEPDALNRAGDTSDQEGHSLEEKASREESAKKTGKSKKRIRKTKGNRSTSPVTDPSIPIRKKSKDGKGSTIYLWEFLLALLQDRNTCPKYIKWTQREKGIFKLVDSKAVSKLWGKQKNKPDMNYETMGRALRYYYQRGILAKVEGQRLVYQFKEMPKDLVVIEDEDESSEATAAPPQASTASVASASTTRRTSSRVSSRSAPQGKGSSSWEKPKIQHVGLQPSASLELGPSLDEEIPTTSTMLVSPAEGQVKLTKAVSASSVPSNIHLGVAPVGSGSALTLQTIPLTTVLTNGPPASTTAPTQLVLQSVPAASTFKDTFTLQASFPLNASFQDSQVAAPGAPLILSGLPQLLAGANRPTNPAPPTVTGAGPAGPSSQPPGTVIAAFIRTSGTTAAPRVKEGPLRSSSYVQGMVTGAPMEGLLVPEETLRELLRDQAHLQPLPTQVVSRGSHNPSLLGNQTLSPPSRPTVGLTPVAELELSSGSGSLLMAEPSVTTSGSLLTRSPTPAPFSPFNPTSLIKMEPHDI
ETV5, sequence (P41161 whole entry): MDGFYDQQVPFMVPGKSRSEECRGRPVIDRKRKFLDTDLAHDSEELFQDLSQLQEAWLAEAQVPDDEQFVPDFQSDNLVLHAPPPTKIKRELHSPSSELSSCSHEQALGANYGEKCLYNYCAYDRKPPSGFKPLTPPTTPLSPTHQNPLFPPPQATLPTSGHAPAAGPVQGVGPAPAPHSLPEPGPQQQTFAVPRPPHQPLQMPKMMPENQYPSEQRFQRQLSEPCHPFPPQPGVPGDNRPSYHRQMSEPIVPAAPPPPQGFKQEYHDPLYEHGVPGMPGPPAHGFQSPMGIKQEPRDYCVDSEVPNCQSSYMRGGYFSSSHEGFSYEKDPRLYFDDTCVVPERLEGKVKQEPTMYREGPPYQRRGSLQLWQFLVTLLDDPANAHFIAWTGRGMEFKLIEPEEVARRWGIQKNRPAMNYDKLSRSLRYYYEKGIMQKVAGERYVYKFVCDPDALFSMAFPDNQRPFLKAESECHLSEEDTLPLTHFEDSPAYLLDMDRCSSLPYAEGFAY

GAAGTG: the binding signal was 1.88 fold enrichment (6-mer frequency, TF over GST control) in the assay with FEV; 1.73 fold enrichment (6-mer frequency, TF over GST control) with ETV5; 2.01 fold enrichment (6-mer frequency, TF over GST control) in the assay with SPIC; 1.6 fold enrichment (6-mer frequency, TF over GST control) in the assay with ELF4; 1.32 fold enrichment (6-mer frequency, TF over GST control) with ELK4; 1.65 fold enrichment (6-mer frequency, TF over GST control) in the assay with ETV2. For the same sequence, the binding signal with ELF3 is 1.65 fold enrichment (6-mer frequency, TF over GST control); in the assay with ETV1, 1.86 fold enrichment (6-mer frequency, TF over GST control).

As for GATAGC, the binding signal is 1.07 fold enrichment (6-mer frequency, TF over GST control) with FEV; 1.04 fold enrichment (6-mer frequency, TF over GST control) with ETV5; 1.07 fold enrichment (6-mer frequency, TF over GST control) with SPIC; 1.06 fold enrichment (6-mer frequency, TF over GST control) with ELF4; 1.03 fold enrichment (6-mer frequency, TF over GST control) with ELK4; 1.18 fold enrichment (6-mer frequency, TF over GST control) with ETV2. In addition, the binding signal was 1.08 fold enrichment (6-mer frequency, TF over GST control) with ELF3 and 1.02 fold enrichment (6-mer frequency, TF over GST control) with ETV1.

For CCCCAC, the binding signal is 1.29 fold enrichment (6-mer frequency, TF over GST control) in the assay with FEV; 1.18 fold enrichment (6-mer frequency, TF over GST control) in the assay with ETV5; 1.33 fold enrichment (6-mer frequency, TF over GST control) with SPIC; 1.28 fold enrichment (6-mer frequency, TF over GST control) with ELF4; 1.36 fold enrichment (6-mer frequency, TF over GST control) with ELK4; 1.2 fold enrichment (6-mer frequency, TF over GST control) with ETV2. The binding signal is 1.25 fold enrichment (6-mer frequency, TF over GST control) with ELF3 and 1.11 fold enrichment (6-mer frequency, TF over GST control) with ETV1.

On to TGCTGT, for which the binding signal with FEV was 1.01 fold enrichment (6-mer frequency, TF over GST control); in the assay with ETV5 it was 1.06 fold enrichment (6-mer frequency, TF over GST control); in the assay with SPIC it was 1.18 fold enrichment (6-mer frequency, TF over GST control); with ELF4, 1.06 fold enrichment (6-mer frequency, TF over GST control); in the assay with ELK4, 1.19 fold enrichment (6-mer frequency, TF over GST control); with ETV2 it was 1.15 fold enrichment (6-mer frequency, TF over GST control). The binding signal is 1.12 fold enrichment (6-mer frequency, TF over GST control) with ELF3 and 1.17 fold enrichment (6-mer frequency, TF over GST control) in the assay with ETV1.

On to GCTTGG, for which the binding signal is 1.03 fold enrichment (6-mer frequency, TF over GST control) with FEV; 1.02 fold enrichment (6-mer frequency, TF over GST control) with ETV5; 1.03 fold enrichment (6-mer frequency, TF over GST control) with SPIC; 1.07 fold enrichment (6-mer frequency, TF over GST control) with ELF4; 1.11 fold enrichment (6-mer frequency, TF over GST control) with ELK4; 1.07 fold enrichment (6-mer frequency, TF over GST control) with ETV2. Further, the binding signal with ELF3 is 1.14 fold enrichment (6-mer frequency, TF over GST control); with ETV1 it was 1.22 fold enrichment (6-mer frequency, TF over GST control).

Turning to GTCCCC, the binding signal with FEV was 1.18 fold enrichment (6-mer frequency, TF over GST control); with ETV5, 1.27 fold enrichment (6-mer frequency, TF over GST control); with SPIC, 1.26 fold enrichment (6-mer frequency, TF over GST control); in the assay with ELF4, 1.2 fold enrichment (6-mer frequency, TF over GST control); in the assay with ELK4, 1.26 fold enrichment (6-mer frequency, TF over GST control); with ETV2, 1.22 fold enrichment (6-mer frequency, TF over GST control). Besides, the binding signal with ELF3 is 1.38 fold enrichment (6-mer frequency, TF over GST control); with ETV1 it was 1.29 fold enrichment (6-mer frequency, TF over GST control).

CACCAT: the binding signal with FEV is 1.05 fold enrichment (6-mer frequency, TF over GST control); with ETV5, 1.11 fold enrichment (6-mer frequency, TF over GST control); with SPIC it was 1.06 fold enrichment (6-mer frequency, TF over GST control); in the assay with ELF4, 1.12 fold enrichment (6-mer frequency, TF over GST control); in the assay with ELK4, 1.21 fold enrichment (6-mer frequency, TF over GST control); with ETV2, 1.17 fold enrichment (6-mer frequency, TF over GST control). Moreover, the binding signal is 1.1 fold enrichment (6-mer frequency, TF over GST control) with ELF3 and 1.08 fold enrichment (6-mer frequency, TF over GST control) in the assay with ETV1.

Take AGTACA: the binding signal with FEV is 1.13 fold enrichment (6-mer frequency, TF over GST control); with ETV5 it was 1.13 fold enrichment (6-mer frequency, TF over GST control); in the assay with SPIC, 1.07 fold enrichment (6-mer frequency, TF over GST control); with ELF4, 1.19 fold enrichment (6-mer frequency, TF over GST control); in the assay with ELK4 it was 1.07 fold enrichment (6-mer frequency, TF over GST control); in the assay with ETV2 it was 1.01 fold enrichment (6-mer frequency, TF over GST control). Besides, the binding signal was 1.13 fold enrichment (6-mer frequency, TF over GST control) with ELF3 and 1.11 fold enrichment (6-mer frequency, TF over GST control) with ETV1.
